Vaccinia Venus: vaccinia inhibition (Venus reporter) | Vaccinia virus Venus reporter expression, fluorescence | actives 0.46% (n = 330,000) | Potency, µM (doses to about 36.5 µM), for the others: at the highest dose activity change, negative = inhibition, hits mostly inhibitors | AID 720580; calls by dose curve; tested in A549 cells; also: potency is read from the fitted curve at half-maximal effect; % is scaled to controls: 0 for no effect and ±100 for the full control effect; nearly all actives have a fitted effect of over 30% in size
VACV mCherry inh: vaccinia inhibition (mCherry reporter); actives 0.63% (n = 310,000); Potency, µM (series often up to 36.5 µM), for inactives: top-dose activity change, negative = inhibition, most hits filed as inhibitors; Vaccinia virus mCherry reporter infection, fluorescence; calls by dose curve; tested in A549 cells; also: potency is read from the fitted curve at half-maximal effect; % is scaled to controls: 0 for no effect and ±100 for the full control effect; nearly all actives have a fitted effect of over 35% in size
Marburg entry inh: Marburg virus entry inhibition. actives 1.8% (n = 300,000). Marburg virus pseudotyped entry inhibition, cell reporter. Potency, µM (titrated, usually from 37.8 µM), inactives show at the top dose activity change, negative = inhibition, most hits filed as inhibitors; calls by dose curve; tested in HEK293 cells; also: potency is read from the fitted curve at half-maximal effect; % is scaled to controls: 0 for no effect and ±100 for the full control effect
CHX counter: counter-screen hit for Shiga toxin inhibitors, cycloheximide | cell reporter, cycloheximide protein synthesis inhibition counterscreen | max response, % | actives 12% (n = 300,000); in the data active = max response mostly above about 13%, no sharp cut-off; inactive = mostly below about 14%; also: read at 38.3 µM for the half of the compounds with a filed dose; 0% is about no effect
LASV entry inh: inhibitors of Lassa virus binding or cell entry. Lassa virus pseudotype entry inhibition, cell reporter. Potency, µM (doses to about 37.9 µM), without a hit: at the top dose activity change, negative = inhibition, most hits filed as inhibitors. actives 1.2% (n = 300,000). AID 540256; calls by dose curve; tested in HEK293 cells; also: potency is read from the fitted curve at half-maximal effect; % is scaled to controls: 0 for no effect and ±100 for the full control effect; nearly all actives have a fitted effect of over 50% in size
Shiga inhibitor: Shiga toxin inhibition; Vero cells, Shiga toxin protein synthesis inhibition reporter; AID 2315; actives 9.2% (n = 290,000); inhibition, % at 38.7 µM; in the data active = inhibition mostly above about 28%, no sharp cut-off; inactive = mostly below about 43%; also: 0% is about no effect
* marks the source's active call; other numbers are inactive results; i = inactive; ? = inconclusive; . = not tested or not shown; [ ] = dose if it differs, or a comment. The entries come from a sample that favours hits as a whole.

SMILES | Vaccinia Venus | VACV mCherry inh | Marburg entry inh | CHX counter | LASV entry inh | Shiga inhibitor
CN(CC(=O)Nc1cccc(F)c1)C(=O)Cc1ccsc1 | -14% | -11% | . | . | . | .
CC(C)(C)NC(=O)C(c1ccco1)N(C(=O)Cn1nnc(-c2ccc(F)cc2)n1)c1cccc(F)c1 (centres undefined) | -12% | i | -5% | -4 | -3% | 10
COC(=O)C1(C(=O)OC)C2C(=O)C3C(C21)C3(C(=O)OC(C)(C)C)C(=O)OC(C)(C)C (centres undefined) | -3% | i | . | . | . | .
CN1C(=O)C(C)(C)c2cc(S(=O)(=O)N3CCCC(C(=O)NCc4ccc(Cl)cc4)C3)ccc21 (centres undefined) | ? | ? | . | -1 | . | 1
CC(C)(C)c1ccc(C(=O)c2cn[nH]c2-c2ccccc2O)cc1 | -20% | -21% | ? | 42* | -1%[46.1 µM] | 58*
CCCC[n+]1cc(/N=C(\[O-])OC)on1 | -12% | -18% | 6%[46.1 µM] | -1 | -2% | -7
COc1ccc(C(=O)Nc2ccc(NC(=O)C3CC3)cn2)cc1 | -3% | 61% | 17%[46.1 µM] | 13 | 23% | 34
CC(C)Cn1c(C(C)C)nc([N+](=O)[O-])c1S(=O)(=O)c1ccc(F)cc1 | . | . | ? | -5 | -25% | -8
CCOC(=O)c1cnc(-c2cccc(OC)c2)[nH]c1=O | . | . | 1% | 15* | 1% | 12
Cc1cc(=O)[nH]c(SCC(=O)Nc2ccc(S(=O)(=O)N3CCCCC3)cc2)n1 | . | . | ? | 6 | -13% | 1
CCCCC(=O)NNC(=S)NC(=O)c1ccc([N+](=O)[O-])cc1 | . | . | . | -1 | . | -17
O=C(Nc1cc(C(=O)Nc2ccc(S(=O)(=O)O)cc2S(=O)(=O)O)cc(C(=O)Nc2ccc(S(=O)(=O)O)cc2S(=O)(=O)O)c1)Nc1cc(C(=O)Nc2ccc(S(=O)(=O)O)cc2S(=O)(=O)O)cc(C(=O)Nc2ccc(S(=O)(=O)O)cc2S(=O)(=O)O)c1 | -21% | -5% | 13µM* | . | . | .
COC(=O)N/N=C/c1ccccc1Cl | -5% | i | 8%[46.1 µM] | 9 | ? | 21
Cc1ccc(NC(=O)/C=C/c2ccc(Cl)cc2)c(Br)c1 | 1% | 4% | . | . | 1%[46.1 µM] | .
COc1ccc(C=NNC(=O)NN=Cc2ccc(OC)c(OC)c2)cc1OC | -5% | i | ? | . | ? | .
CCC(=O)N1CCN(c2ccc(NC(=O)c3cc4ccccc4o3)cc2)CC1 | -28% | . | -10% | 16* | -12% | 42
c1ccc(CCNc2cnccn2)cc1 | . | . | . | 18* | . | 34*
O=C(Cn1c(=O)n(CCCS(=O)(=O)C2CCCCC2)c(=O)c2ccccc21)Nc1ccccc1F | -16% | -23% | 10%[46.1 µM] | . | -7%[46.1 µM] | .
Cc1ccc(C)c(N2CCN(c3nc4ccccc4c4nc(-c5cccnc5)nn34)CC2)c1 | 3% | -20% | 1%[46.1 µM] | . | . | .
Cc1nn2c(=O)cc(COc3ccc(/C=C(\C#N)C(=O)Nc4ccccc4)cc3Cl)nc2s1 | -2% | -3% | 6%[46.1 µM] | . | 10%[46.1 µM] | .
Cc1noc(C)c1COC(=O)c1ccc(-c2nc3ccccc3s2)s1 | -8% | -7% | -30% | 18* | ? | 73*
O=C(Nc1cccnc1Cl)c1cc(-c2ccc(O)cc2)on1 | -1% | ? | 21%[46.1 µM] | 25* | 0%[46.1 µM] | 73*
COc1ccc(NC(=O)O/N=C/c2ccccc2)cc1 | . | . | . | 40* | . | 79*
COc1ccccc1C(=O)NNC(=O)c1cccc([N+](=O)[O-])c1 | -5% | -9% | 21%[46.1 µM] | 32* | 5% | 61*
N=C1C(c2nc3ccccc3[nH]2)=C(O)CN1C1CCCCC1 | -17% | -1% | 17% | 31* | 15% | 55*
SMILES | Vaccinia Venus | VACV mCherry inh | Marburg entry inh | CHX counter | LASV entry inh | Shiga inhibitor
c1ccc(-c2nc(-c3cnc4ccccc4n3)cs2)cc1 | -10% | -15% | . | . | . | .
CC(=O)c1sc(NC(=O)COc2ccccc2)nc1C | -4% | -6% | 9%[46.1 µM] | 15* | -16% | 57*
c1cnc2nc(-c3ccc4c(c3)OCO4)cn2c1 | 1% | -8% | ? | 35* | -29% | 38*
O=C(CCC1CCCN(C(=O)CCC(F)(F)F)C1)NCc1ccc(F)c(F)c1 (centres undefined) | -9% | -12% | 1%[46.1 µM] | -1 | -8% | -2
Cc1cc(C(=O)NCC2CCC3(CCN(Cc4ccc(F)cc4)CC3)O2)n(C)n1 (centres undefined) | -3% | -6% | . | . | . | .
O=C(C1=C(c2ccccc2)C(=O)c2ccccc2C1=O)c1ccccc1 | -13% | ? | ? | 20 | 2.6µM* | 34
COc1ccccc1C(=O)NC(=Nc1nc2ccccc2o1)NC(=O)c1ccccc1OC | -2% | -11% | -14%[46.1 µM] | 17* | 0%[46.1 µM] | 22*
c1csc(CNc2nc(CN3CCCC(c4nc5ccccc5o4)C3)nc3ccccc23)c1 (centres undefined) | 2% | -14% | . | . | . | .
Brc1ccc(OCc2nc(-c3ccccn3)n[nH]2)cc1 | -35% | . | -26% | 29* | -27% | 34

Assay outcomes as filed in PubChem BioAssay.
